This is an account of results in PubChem BioAssay (NCATS).

The nature of test [1]: qHTS to identify inhibitors of the type 1 interferon - major histocompatibility complex class I in skeletal muscle: primary screen against the NCATS Mechanism Interrogation Plate v5.0 (MIPE) Libary (AID 1347411).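 Further: plate controls were vehicle for no effect and reference inhibitor for full effect; nearly all actives have a fitted effect of over 65% in size.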 As to conditions: iHSKM cells + IFN-b, HiBiT-tagged MHC-I luminescence, 24 h; series mostly up to 45.8 µM. An outline of the steps: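 Cells were genome-edited human myoblasts carrying a HiBit tag on endogenous HLA-B. They were treated with IFN-beta (4.0 ng/ml) and titrated compounds (top 46 uM) for 24 hrs before lytic HiBiT detection.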
Background: qHTS replaces the single test concentration by a dilution series.

The nature of test [2]: Cytotoxicity counterscreen for inhibitors of SARS-CoV-2 cell entry (AID 1645845; calls by dose curve; further: nearly all actives have a fitted effect of over 50% in size). As to conditions: cell viability (SARS-CoV-2 entry assay cells); series mostly up to 57.1 µM. An outline of the steps: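 48 h compound treatment (after 1 h preincubation), HEK293-ACE2 cells, 37 C/5% CO2; ATP luminescence endpoint; normalized to cell wells and media blanks.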
(In general: A counterscreen serves to expose hits that act by an unwanted route or on another target.)

The nature of test [3]: Confirmatory qHTS for VERO E6 Cytotoxicity Assay: Counterscreen for SARS-CoV-2 CPE Assay (AID 1508605; calls by dose curve; further: on the % scale 0 is the no-effect control and ±100 the full control effect; nearly all actives have a fitted effect of over 60% in size). As to conditions: cell viability luminescence; series mostly up to 20 µM.
A short description of test [4]: Confirmatory qHTS for activators (rescue) of SARS-CoV-2 Cytopathic Effect (CPE) (AID 1508606; calls by dose curve; further: potency means the concentration at half of the fitted maximal effect; nearly all actives have a fitted effect of over 70% in size). Conditions: Vero E6 SARS-CoV-2 CPE rescue, viability luminescence; series mostly up to 20 µM.
The nature of test [5]: NCATS anti-infectives library activity on HEK293 viability as a counter-qHTS vs the C. elegans viability qHTS (AID 1745854).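 Further: HEK293 cells exposed to compounds for 24 hr before the viability read; on the % scale 0 is the no-effect control and ±100 the full control effect.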 Conditions: HEK293 viability counter-screen; series mostly up to 41.8 µM. An outline of the steps:
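Cytotoxicity in human HEK293 cells is measured by ATP-dependent CellTiter-Glo luminescence following a 24 hr incubation with titrated library compounds at 37C. Top final concentration is 41.7 uM.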

Another test has as its system HEK293T. Kind of test: qHTS assay to identify novel small-molecules to repurpose for Merkel cell carcinoma treatment (AID 1296009). Further: nearly all actives have a fitted effect of over 60% in size. Conditions: MCC and control cell lines, CellTiter-Glo viability, 72 h; at 44.8 µM (top of the series) unless noted. An outline of the steps:
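After compound transfer in DMSO, plates were kept 72 hr at 37 degree celsius. Luminescent ATP signal from CellTiter-Glo served as viability measure, normalized against DMSO and no-cell controls.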

Test [6] can be described thus: OV-KATE Cancer Cell Toxicity qHTS against the NCATS CANVASS Library (AID 1347345). Further: on the % scale 0 is the no-effect control and ±100 the full control effect. As to conditions: OV-KATE cells viability, CellTiter-Glo luminescence, 72 h; series mostly up to 38.3 µM. An outline of the steps:
(§1)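 Quantitative HTS format: an 11-concentration series was applied to 1000 cells/well following a 4-hour attachment. Cultures ran 72 hours before ATP luminescence detection by CellTiter-Glo.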

The nature of test [7]: HPAF-II Cancer Cell Toxicity qHTS against the NCATS CANVASS Library (AID 1347346). Further: on the % scale 0 is the no-effect control and ±100 the full control effect; nearly all actives have a fitted effect of over 55% in size. As to conditions: HPAF-II viability, CellTiter-Glo ATP luminescence, 72 h; series mostly up to 38.3 µM. An outline of the steps: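 Cytotoxicity in HPAF-II pancreatic cancer cells: 72 h treatment across 11 concentrations, ATP-based CellTiter-Glo luminescence endpoint.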
Test [8] is described as follows: OV-SAHO Cancer Cell Toxicity qHTS against the NCATS CANVASS Library (AID 1347348). Further: on the % scale 0 is the no-effect control and ±100 the full control effect; nearly all actives have a fitted effect of over 55% in size. As to conditions: OV-SAHO viability, CellTiter-Glo luminescence, 72 h; series mostly up to 38.3 µM. An outline of the steps: as §1
Test [9] in a line: SW1088 Cancer Cell Toxicity qHTS against the NCATS CANVASS Library (AID 1347350). Further: nearly all actives have a fitted effect of over 75% in size. Conditions: SW1088 viability, CellTiter-Glo luminescence, 72 h; series mostly up to 38.3 µM. An outline of the steps:
as §1

A short description of test [10]: U-118MG Cancer Cell Toxicity qHTS against the NCATS CANVASS Library (AID 1347351). Further: on the % scale 0 is the no-effect control and ±100 the full control effect. Conditions: U-118MG viability, CellTiter-Glo luminescence, 72 h; series mostly up to 38.3 µM. An outline of the steps: as §1
Test [11] is described as follows: HPAF-II 24hr Apoptosis Induction qHTS against the NCATS CANVASS Library (AID 1347356). Further: 0% is about no effect. Conditions: HPAF-II caspase-3/7 Caspase-Glo luminescence; series mostly up to 46.1 µM. An outline of the steps: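 Apoptosis induction in HPAF-II pancreatic cancer cells is measured as caspase-3/7 luminescence after a 24-hour exposure to compounds.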
Test [12] in a line: HEK293 18hr Apoptosis Induction qHTS against the NCATS CANVASS Library (AID 1347357). Further: 0% is about no effect. Conditions: HEK293 caspase-3/7 Caspase-Glo luminescence; series mostly up to 46.1 µM. An outline of the steps:
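Cells seeded at 500/well in DMEM + 10% FBS. Compounds pinned, 11 concentrations. 18 h, 37 degrees C/5% CO2. Caspase-Glo 3/7 added, 15 min RT dark, luminescence read.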

A short description of test [13]: HPAF-II 12hr Apoptosis Induction qHTS against the NCATS CANVASS Library (AID 1347358). Further: 0% is about no effect. As to conditions: HPAF-II caspase-3/7 Caspase-Glo luminescence; series mostly up to 46.1 µM. An outline of the steps: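 Apoptosis in HPAF-II pancreatic cancer cells is scored as caspase 3/7 luminescence following a 12-hour exposure to an 11-point compound series.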
A short description of test [14]: HEK293 24hr Apoptosis Induction qHTS against the NCATS CANVASS Library (AID 1347359). Further: 0% is about no effect. As to conditions: HEK293 caspase-3/7 activation, Caspase-Glo luminescence; series mostly up to 46.1 µM. An outline of the steps:
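Caspase-3/7 activation measured as luminescence from the DEVD-based Caspase-Glo reagent, 15 min at room temperature, following 24-hour compound treatment of HEK293 cells.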

Test [15] is described as follows: HPAF-II 18hr Apoptosis Induction qHTS against the NCATS CANVASS Library (AID 1347360). Further: 0% is about no effect. As to conditions: HPAF-II caspase-3/7 luminescence; series mostly up to 46.1 µM. An outline of the steps:
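Seed HPAF-II cells at 500/well in DMEM + 10% FBS, pin-transfer compounds, incubate 18 hours at 37 degrees C/5% CO2, add Caspase-Glo 3/7 reagent, wait 15 min, read luminescence.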

Test [16] is described as follows: HEK293 12hr Apoptosis Induction qHTS against the NCATS CANVASS Library (AID 1347361). Further: 0% is about no effect. As to conditions: HEK293 caspase-3/7 Caspase-Glo luminescence; series mostly up to 46.1 µM. An outline of the steps: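 Cells are seeded, dosed with an 11-point compound series and incubated 12 hours. Caspase-3/7 activity is detected by luminescent DEVD-substrate reagent after 15 minutes at room temperature.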

Test [17] concerns NAD(P)H diaphorase (Clostridium kluyveri). Kind of test: Diaphorse counterscreen qHTS: Assay Interference Panel against the NCATS CANVASS Library (AID 1347362). Further: 0% is about no effect. As to conditions: Diaphorase enzyme, resazurin to resorufin fluorescence; series mostly up to 57.5 µM. An outline of the steps: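 Counterscreen for coupling-enzyme interference: resorufin fluorescence from resazurin/NADH turnover, read after 5 min at room temperature. Compounds were tested over an 11-point series after 15 min dark preincubation with diaphorase in PBS-Tween.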

The target in test [18] is Luciferin 4-monooxygenase (Photinus pyralis) (UniProt P08659). Kind of test: Firefly luciferase counterscreen qHTS: Assay Interference Panel against the NCATS CANVASS Library (AID 1347363). Further: 0% is about no effect. As to conditions: purified firefly luciferase, luminescence inhibition, 5 min; series mostly up to 57.5 µM. An outline of the steps:
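Luminescence inhibition readout: compounds (11-point qHTS) sat 15 min at room temperature with substrate mix (0.013 mM luciferin and ATP), then firefly luciferase was added and signal read 5 min later.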

Test [19] in a line: Primary qHTS to identify inhibitors of SARS-CoV-2 cell entry (AID 1645846; calls by dose curve; further: nearly all actives have a fitted effect of over 45% in size). Conditions: SARS-CoV-2 pseudovirus cell entry assay, luminescence; activity change, negative = inhibition: at 57.1 µM (top of the series) unless noted; series mostly up to 57.1 µM. An outline of the steps: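 Inhibition of spike-mediated entry was scored in human ACE2-transfected Expi293F cells. Particles were MLV-pseudotyped with Wuhan-Hu-1 S carrying a 19-aa C-terminal deletion; signal was luciferase after two days, scaled between spike PP and fusion-protein-free PP.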

SMILES strings stand for the structures. Records with an inconclusive call do not appear. Active and inactive are the calls of the source. Unless noted, the call rests on the fitted dose curve; in most records, active means well fitted curve in the direction sought with a large enough effect; inconclusive means small, poorly fitted or top-dose-only effect, or another doubt; inactive means no such curve, though single readings can be large; an effect the other way counts as inactive or inconclusive.

Chain of Luciferin 4-monooxygenase (Photinus pyralis) (P08659 whole entry, looked up): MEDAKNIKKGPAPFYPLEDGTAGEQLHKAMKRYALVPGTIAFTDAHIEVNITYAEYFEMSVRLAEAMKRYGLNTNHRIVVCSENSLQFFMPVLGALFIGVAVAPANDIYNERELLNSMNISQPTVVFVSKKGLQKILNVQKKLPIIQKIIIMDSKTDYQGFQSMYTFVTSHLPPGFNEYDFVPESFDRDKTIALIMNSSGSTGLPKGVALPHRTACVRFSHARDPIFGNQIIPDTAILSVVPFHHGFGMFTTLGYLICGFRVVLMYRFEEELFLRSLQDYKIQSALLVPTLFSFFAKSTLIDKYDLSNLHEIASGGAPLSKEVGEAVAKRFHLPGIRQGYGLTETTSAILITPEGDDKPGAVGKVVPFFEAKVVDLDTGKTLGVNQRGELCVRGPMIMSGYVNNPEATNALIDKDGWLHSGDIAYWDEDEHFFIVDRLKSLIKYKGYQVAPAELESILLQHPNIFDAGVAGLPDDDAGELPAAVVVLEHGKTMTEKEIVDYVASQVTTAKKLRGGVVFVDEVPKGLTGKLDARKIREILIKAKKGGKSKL

As to `COc1cc(C(=O)N2CC[C@@H](O)[C@@H](N)C2)cc2nc(-c3cc4ccccc4n3CC3CC3)n(C)c12`, the Potency entry in test [1] and in [2] was “inactive” in each case.

On to `CN1CCCCC1Cn1cc(C(=O)c2cc([N+](=O)[O-])ccc2I)c2ccccc21` (configuration not stated), for which, in [3], the Potency entry was “inactive”. Also, the Potency in test [4] is 10 µM (active).

On to `COc1ccc2c(c1)c(CCN(C)C)cn2S(=O)(=O)c1ccccc1`, for which, in [3], the Potency result is “inactive”.

Consider `CN1Cc2c(ccc3c2OCO3)[C@@H]2[C@H]1c1cc3c(cc1C[C@@H]2O)OCO3`, for which the Potency result in test [5] is “inactive”.

Turning to `CCC1C2CC3C4N(C)c5ccccc5C45CC(C2C5O)N3C1O` (configuration not stated), the outcome with HEK293T was inactive.

Consider `CN1CCC2=C(C1)c1ccccc1Cc1ccccc12`, for which, in test [2], the Potency result was “inactive”.

As for `C/C=C1/CN2CC[C@]34C(=Nc5ccccc53)[C@@H]2C[C@@H]1[C@H]4C(=O)OC`, the Potency entry in [6], in [7], in test [8], in test [9], in test [10] and in test [12] was “inactive” in each case. Moreover, the Potency entry in test [14] and in test [16] was “inactive” throughout. The compound was classed as inactive in [11], in test [13], in [15], in [17] and in test [18].

Take `C[C@H](Nc1ncnc2nc[nH]c12)c1nc2ccc(F)cc2c(=O)n1-c1ccccc1`: in [19], the activity change, negative = inhibition was -57.8%.

In the case of `NC(=O)[C@@H](CC1CC1)[C@@H](CCC(F)(F)F)C(=O)N[C@H]1N=C(c2ccccc2)c2cccc(F)c2NC1=O`, the Potency entry in test [1] and in test [2] was “inactive” each time. Moreover, in test [19], the activity change, negative = inhibition was -2.84%.

On to `CN1C(=O)[C@]23CC4C(C)(C)[C@@]5(C[C@@]41CN2CC[C@@]3(C)O)C(=O)Nc1c5ccc2c1OC=CC(C)(C)O2` (some centres not stated), for which the Potency result in test [6], in test [7], in test [8], in [9], in test [10] and in [12] was “inactive” each time. Besides, the Potency entry in test [14] and in test [16] was “inactive” throughout. For the same compound, the call in [11], in test [13], in test [15], in test [17] and in [18] was inactive.

In the case of `C/C=C(\C)C(=O)O[C@H]1CC2C(=C1C)[C@H]1OC(=O)[C@](C)(O)[C@]1(O)[C@H](OC(=O)CCC)C[C@@]2(C)OC(C)=O` (some centres not stated), the Potency in test [4] was 2.2 µM (active).

`COc1ccc(CCNCc2ccc(OC)c3ccccc23)cc1`: in [3], the Potency result was “inactive”. Moreover, the Potency in [4] is 11.2 µM (active).

As for `Cc1ncc(OC[C@@]2(c3cccc(F)c3)C[C@H]2C(=O)Nc2ccc(F)cn2)c(C)n1`, the Potency entry in test [1], in test [2] and in test [19] was “inactive” throughout.

With `C/C(=C\c1csc(C)n1)[C@@H]1C[C@@H]2O[C@@H]2CCC[C@H](C)[C@H](O)[C@@H](C)C(=O)C(C)(C)[C@@H](O)CC(=O)O1`, the Potency entry in test [1] and in [2] was “inactive” each time. Besides, the activity change, negative = inhibition in test [19] was -70%.

Regarding `CN1CN(c2ccccc2)C2(CCN(CCCC(=O)c3ccc(F)cc3)CC2)C1=O`, the Potency entry in [3] is “inactive”. Besides, the Potency in [4] is 7.08 µM (active).

`CN(CC[C@H](N)CC(=O)N[C@H]1C=C[C@@H](n2ccc(N)nc2=O)O[C@@H]1C(=O)O)C(=N)N`: the outcome in the test with HEK293T was “inactive [at 9.27 µM]”.

On to `CC(C)C(=O)O[C@H]1[C@@H]2[C@H](C)C(=O)O[C@@H]2C[C@@H](C)[C@@H]2C=CC(=O)[C@]21C`, for which the Potency in test [4] is 7.94 µM (active).

Turning to `Cc1sc2c(c1C)C(c1ccc(Cl)cc1)=N[C@@H](CC(=O)Nc1ccc(O)cc1)c1nnc(C)n1-2`, the Potency result in test [5] was “inactive”.
